Results as given in PubChem BioAssay (EPA / NIEHS).
The source made the active and inactive calls. How the source made its calls: active means hit-call score of the fitted dose curve at least 0.9, where 1 is the maximum; inactive means score below 0.9.

The molecules below were run on growth arrest and DNA damage 45 (GADD45B), GADD45B (gene 4616) (assay: LTEA_HepaRG_GADD45B: Life Technologies and Expression Analysis (LTEA) Assay for growth arrest and DNA damage 45 (GADD45B) using HepaRG (AID 2283461)). Settings: mRNA level, 48 h; actives raise or lower the signal.
Procedure: LTEA_HepaRG is a cell based, multiplexed-readout assay that uses HepaRG, a human liver cell line, with measurements taken at 48 hours after chemical dosing on a 96-well plate.LTEA_HepaRG_GADD45B is one of 102 assay component(s) measured in the LTEA HepaRG cell culture assay. It is a marker of Cell proliferation, survival, death.Data from the assay component LTEA_HepaRG_GADD45B was analyzed into 1 endpoint. This assay endpoint, LTEA_HepaRG_GADD45B, was analyzed with bidirectional fitting relative to DMSO as the negative control and baseline of activity. Using a type of inducible reporter, measures of mRNA induction for gain or loss-of-signal activity can be used to understand regulation of transcription factor activity. To generalize the intended target to other relatable targets, this assay endpoint is annotated to the mutagenicity response intended target family, where the subfamily is Cell proliferation, survival, death.
A total of 1060 chemcials from the ToxCast library were tested in eight-point concentration-response experiments. Cell culture and cytotoxicity assays were conducted at Thermo Fisher Scientific's Custom Services facility (Madison, WI). A single lot of human HepaRG cells (Thermo Fisher Scientific, Frederick, MD) was used for the cell culture experiments. 96-well format collagen type I coated plates of human HepaRG cells were prepared using established methods. Briefly, cryopreserved HepaRG cells were thawed, plated at a density of approximately 100,000 cells/well in HepaRG Thaw, Plate, and General Purpose media (HPRG770, Thermo Fisher Scientific), and incubated for 48 hours. 0.5% DMSO was selected as vehicle control to balance the requisite need of DMSO in HepaRG cultures to maintain differentiation (for example, baseline metabolism, proportions of hepatocytes vs. cholangiocytes), while enabling further hepatic receptor pathway activation (for example, PXR and CAR) in response to chemical exposure. 48 hours after plating, the culture medium was replaced with HepaRG Serum-Free Incudtion Media. Cells were exposed to each test chemical in duplicate and maintained in CO2 incubators for another 48 hours. Chemical plates were thawed to room temperature and 200x concentrations of treatment groups were prepared. 8-point conentration-reponse curves were made with the highest exposure at 100 uM, followed by half-log dilutions, all in 0.5% DMSO. Each test plate contained variouse controls, induction positive controls (1mM phenobarbital), cytotoxicity positive controls ([…] aflatoxin B1), vehicle controls (0.5% DMSO), and total lysis controls (0.5% DMSO). Cell morphology images were taken using an Essen IncuCyte FLR automated microscope, with six 96-well plates imaged in about 24 minutes. Images were captured and exported and JPEG files. Spent culture media was transfered to black-well plates for the LDH assay, and remaining media was sorted at -80 C for later use. Cells were treated with RLT buffer and frozen until shipped for gene expression analysis. Total RNA was isolated from the cell suspension in 75 uL of Buffer RLT (Qiagen, Germantown, MD 20874) by Quintiles/Expression Analysis (Durham, NC) using a custom isolation procedure. Total RNA from each plate well was transferred to a preamplification plate. Fluidigm's 96.96 Dynamic ArrayTM (Fluidigm, Amsterdam, the Netherlands) technology was used for gene expression analyses by quantitative reverse transcription polymerase chain reaction (qRT-PCR, performed by Quintiles/Expression Analysis, Durham, NC)89. Standard TaqManTM Assays (Applied Biosystems/ThermoFisher Scientific, Foster City, CA) were used to assess the expression of 93 genes selected based on their selectivity and sensitivity to important hepatic receptors known to be modulated by environmental chemicals; importance in human hepatocyte functionality; and hepatotoxicity. […]
For `C=C(C)[C@H]1Cc2c(ccc3c2O[C@@H]2COc4cc(OC)c(OC)cc4[C@@H]2C3=O)O1`, the AC50 was 16.5 µM (active).
With `Cc1ccn2nc(S(=O)(=O)Nc3c(F)cccc3F)nc2n1` the outcome was “inactive”.
For `C[N+]1(C)CCCCC1`, the outcome was “inactive”.
In the case of `CC(Oc1cccc(Cl)c1)C(=O)O` (stereo not given), the outcome is reported as “inactive”.
With `COP(=O)(OC)SCn1c(=O)oc2cc(Cl)cnc21` the outcome was “inactive”.
In the case of `CNC(=O)ON=C(C)SC`, the outcome is reported as “inactive”.
In the case of `CSc1nc(NC(C)C)nc(NC(C)C)n1`, the outcome is reported as “inactive”.
With `CC(=NC#N)N(C)Cc1ccc(Cl)nc1` the outcome was “inactive”.
With `C#CCC1=C(C)C(OC(=O)C2C(C=C(C)C)C2(C)C)CC1=O` (stereo not given) the outcome was “inactive”.
With `CCC(CC)Nc1c([N+](=O)[O-])cc(C)c(C)c1[N+](=O)[O-]` the outcome was “inactive”.
For `CCOP(=O)(NC(C)C)Oc1ccc(SC)c(C)c1` (stereo not given), the outcome was “inactive”.
In the case of `C[Si](Cn1cncn1)(c1ccc(F)cc1)c1ccc(F)cc1`, the outcome is reported as “inactive”.
In the case of `CCOC(=O)COc1cc(-c2nn(C)c(OC(F)F)c2Cl)c(F)cc1Cl`, the outcome is reported as “inactive”.
With `C#CC(C)(C)NC(=O)c1cc(Cl)cc(Cl)c1` the outcome was “inactive”.
`COc1cccc(C(=O)NN(C(=O)c2cc(C)cc(C)c2)C(C)(C)C)c1C` was tested, and the outcome was “inactive”.
`CCCCOC(=O)[C@@H](C)Oc1ccc(Oc2ccc(C#N)cc2F)cc1` was tested, and the outcome was “inactive”.
In the case of `CCCSP(=O)(OCC)Oc1ccc(Br)cc1Cl` (stereo not given), the outcome is reported as “inactive”.
`CCc1cccc(CC)c1N(COC)C(=O)CCl` was tested, and the outcome was “inactive”.
In the case of `Cc1cc(C2CC2)nc(Nc2ccccc2)n1`, the outcome is reported as “inactive”.
With `CCc1cccc(C)c1N(C(=O)CCl)C(C)COC` (stereo not given) the outcome was “inactive”.
In the case of `CC(C)=CC1C(C(=O)OCN2C(=O)C3=C(CCCC3)C2=O)C1(C)C` (stereo not given), the outcome is reported as “inactive”.
In the case of `COc1ccc(C(=CC(=O)N2CCOCC2)c2ccc(Cl)cc2)cc1OC`, the outcome is reported as “inactive”.
For `Cc1nn(-c2cc(NS(C)(=O)=O)c(Cl)cc2Cl)c(=O)n1C(F)F`, the outcome was “inactive”.
`CC[C@H](C)[C@H]1O[C@]2(C=C[C@@H]1C)C[C@@H]1C[C@@H](C/C=C(\C)[C@@H](O[C@H]3C[C@H](OC)[C@@H](O[C@H]4C[C@H](OC)[C@@H](NC)[C@H](C)O4)[C@H](C)O3)[C@@H](C)/C=C/C=C3\CO[C@@H]4[C@H](O)C(C)=C[C@@H](C(=O)O1)[C@]34O)O2` was tested, and the AC50 was 50 µM (active).
`CCCSP(=O)(OCC)SCCC` was tested, and the outcome was “inactive”.
For `CCOP(=S)(OCC)OC(Cl)C(Cl)(Cl)Cl` (stereo not given), the outcome was “inactive”.
`COP(=O)(OC)C(O)C(Cl)(Cl)Cl` (stereo not given) was tested, and the outcome was “inactive”.
For `CCOP(=S)(OCC)Oc1ccc([N+](=O)[O-])cc1`, the outcome was “inactive”.
For `COP(=O)(NC(C)=O)SC` (stereo not given), the outcome was “inactive”.
With `CCOP(=S)(OCC)SCCSCC` the outcome was “inactive”.
For `CC(C)N(C(=O)SCC(Cl)=C(Cl)Cl)C(C)C`, the outcome was “inactive”.
For `CCOP(=O)(OCC)Oc1cc(C)nc(C(C)C)n1`, the outcome was “inactive”.
In the case of `CNC(=O)Oc1cccc2c1OC(C)(C)O2`, the outcome is reported as “inactive”.
In the case of `CCOC(=O)CC(SP(=O)(OC)OC)C(=O)OCC` (stereo not given), the outcome is reported as “inactive”.
For `CNc1cnn(-c2cccc(C(F)(F)F)c2)c(=O)c1Cl`, the AC50 was 50 µM (active).
With `S=C1NCCN1` the outcome was “inactive”.
In the case of `CC1(C(=O)Nc2ccc(O)c(Cl)c2Cl)CCCCC1`, the outcome is reported as “inactive”.
In the case of `CSc1nnc(C(C)(C)C)c(=O)n1N`, the outcome is reported as “inactive”.
In the case of `CSC1=N[C@@](C)(c2ccccc2)C(=O)N1Nc1ccccc1`, the outcome is reported as “inactive”.
`CON=C(C(=O)OC)c1ccccc1CON=C(C)c1cccc(C(F)(F)F)c1` was tested, and the outcome was “inactive”.
